Where two headings read alike, the source gives them in different places. In all, about 13,000 compounds went through this assay and about 3,200 (25%) showed an effect of 50% or more. Some of the results follow.
Test system: P. falciparum stage V gametocytes
Design: BacTiter-Glo ATP luminescence viability of purified stage V gametocytes in 384-well plates, per cent inhibition versus DMSO
Conditions: 48 h, 5 µM, inhibitor

Structure (SMILES) | % Inhibition | % Inhibition (% Inhibition)
Cc1cc(C)n(-c2nc(Nc3cccc(C(F)(F)F)c3)nc(-n3nc(C)cc3C)n2)n1 [TCMDC-125770] | 16.09% | 
Cc1cccc2nc(-c3ccc(-c4ccc(CN5CCC(N)C5)cc4)s3)[nH]c12.O=C(O)C(F)(F)F (stereo not drawn) [TCMDC-133862] | 94.82% | 
CCNc1cc(C(=O)N[C@@H](Cc2ccccc2)[C@H](O)CNC(C)CC(C)C)c(F)c(N2CCCCS2(=O)=O)c1 (stereo partly shown) [TCMDC-135167] | 44.92% | 
CN(C(=O)c1snnc1-c1ccccc1)C1CCN(CCCCCNC(=O)/C=C/c2ccc(Cl)c(Cl)c2)CC1 [TCMDC-139993] | -14.58% | 
O=C(N[C@H]1CCN(Cc2ccc(OC3CCN(Cc4ccccc4)CC3)c(Cl)c2)C1)c1ccc(Cl)c(Cl)c1 [TCMDC-140277] | 30.17% | 
COC(=O)C1=CNC=C(C(=O)OC)C1c1ccc(Cl)c([N+](=O)[O-])c1 [TCMDC-125154] | -60.53% | 
Cc1cc(I)ccc1Nc1nc2nonc2nc1Nc1ccc(I)cc1C [TCMDC-124083] | 56.47% | 
COc1ccc(Nc2ncc3c(-c4cccc(NC(=O)Cc5ccc(F)cc5)c4)c[nH]c3n2)cc1OC [TCMDC-135252] | -55.08% | 
OCCOCn1cnc2cnc(N[C@H]3OC[C@H](O)[C@@H](O)[C@@H]3O)nc21 [TCMDC-138106] | 14.1% | 
CCCCCN1CCC(NS(=O)(=O)c2cccc(C(=O)Nc3ccc(Cl)cc3)c2)CC1 [TCMDC-132806] | 32.08% | 
Cc1cc(O)cc2c(C3CCN(CC4CCC(NC(=O)/C=C/c5ccccc5Cl)CC4)CC3)c[nH]c12 (stereo not shown) [TCMDC-139924] | -46.01% | 
COc1ccc2c(c1)Nc1ccc(Cl)cc1C2N (stereo not shown) [TCMDC-141985] | 106.2% | 
Cc1csc(-c2ccc3[nH]cc(C4=CCN(C)CC4)c3c2)n1 [TCMDC-132040] | -6.013% | 
CC(C)CNCc1ccc(-c2ccccc2CNC2CCN(Cc3ccccc3)CC2)cc1 [TCMDC-140470] | 78.66% | 
CCOC(=O)CCCc1cc(NC2CCN(C)CC2)nc(Nc2ccc(C)cc2)n1 [TCMDC-134016] | -52.81% | 
CCCN=CNc1cc(-c2csc(N=C(N)N)n2)cc([N+](=O)[O-])c1 [TCMDC-137246] | -47.16% | 
CC(C)CCNC(=O)C1Cc2c([nH]c3cc(Br)ccc23)C2(CCN(CCc3ccccc3)CC2)N1 (stereo not shown) [TCMDC-141259] | -3.364% | 
Cc1cc(F)ccc1-c1nc(N(C)CCN(C)C(=O)N(C)c2ccccc2)nc2c1ccc(=O)n2-c1c(F)cccc1F [TCMDC-141720] | 17.64% | 
Cc1ccccc1NC(=O)NC1CCN(CCCCCNC(=O)/C=C/c2ccc(Cl)c(Cl)c2)CC1 [TCMDC-135701] | -65.25% | 
Cc1cc(Nc2ncc(C#N)c(Nc3ccccc3C(N)=O)n2)ccc1N1CCN(C)CC1 [TCMDC-134115] | 104.7% | 
Nc1ncc(-c2cn[nH]c2)cc1-c1nc2ncc(Cl)cc2[nH]1 [TCMDC-133562] | -10.74% | 
c1ccc(CCNc2nc(NCC(c3ccccc3)c3ccccc3)c3[nH]cnc3n2)cc1 [TCMDC-131858] | -2.796% | 

Structure (SMILES) | % Inhibition | % Inhibition (% Inhibition)
COc1ccc(-c2cccc(NC(=O)c3cccc(Cl)c3)c2)cc1CN1CCCC1 [TCMDC-132615] | 79.62% | 
O=C(Nc1cccc(-c2cccc(-c3ccc(F)cc3)n2)c1)c1ccc([N+](=O)[O-])o1 [TCMDC-124807] | 101.6% | 
O=C(NCc1cccc(CN2CCOCC2)c1)c1cc(Br)cc(N2CCN(c3ccncc3)CC2)c1 [TCMDC-135152] | 69.44% | 
Cc1cc(N[C@@H](Cc2ccccc2)C(=O)Nc2ccccc2)nc(NCCc2cccnc2)n1 [TCMDC-134820] | 59.14% | 
O=C(O)c1ccc(NC(=O)C2CC(=O)N(Cc3ccc(Cl)cc3)C(=Nc3ccc(Cl)cc3)S2)cc1 (stereo not drawn) [TCMDC-124036] | -57.25% | 
CC(C)(C)CN1C(=O)C(c2ccccc2)(c2ccccc2)N=C1N [TCMDC-136760] | 24.92% | 
CCN(CCNc1nc(NCCc2cnc[nH]2)nc(N(CCC#N)Cc2ccccc2)n1)c1cccc(C)c1 [TCMDC-139258] | -10.46% | 
CCCCCCN1CCCN(Cc2ccc(C(=O)Nc3ccc(C(C)(C)C)cc3)cc2)CC1 [TCMDC-136446] | -5.342% | 
COc1cccc(-c2nn(C)c3sc(C(=O)Nc4cccnc4)cc23)c1 [TCMDC-123584] | -55.35% | 
CCC(NC(=O)c1ccccc1NC(=O)c1ccc(C)cc1)C(=O)OC (stereo not shown) [TCMDC-124179] | 51.66% | 
Oc1c(Cl)cc(Nc2nccc(Nc3ccc(Oc4ccccc4)cc3)n2)cc1Cl [TCMDC-138588] | -66% | 
CCc1ccc(CN(CCCOc2cccc(CC(=O)NCc3cnc[nH]3)c2)Cc2ccc(-n3ccnc3)cc2)cc1 [TCMDC-134288] | 15.75% | 
CCCCCc1cc(O)c2c(c1)OC(C)(C)C=C2C1=CCN(Cc2ccsc2)CC1 [TCMDC-131400] | -46.98% | 
COc1ccccc1Oc1c(N(C)S(=O)(=O)c2ccc(C(C)C)cc2)nc(C(F)(F)F)nc1N(C)S(=O)(=O)c1ccc(C(C)C)cc1 [TCMDC-132001] | 61.81% | 
CCC(C)OC(=O)C1=C(C)NC2=C(C(=O)CC(c3ccc(OC)c(OC)c3)C2)C1c1ccc(O)cc1 (stereo not shown) [TCMDC-125619] | 13.43% | 
Cc1ccc(-c2nc3ccc(C(=O)NC4CCC(N5CCCc6ccc(C#N)cc6C5)CC4)cc3[nH]2)cc1 (stereo not shown) [TCMDC-133551] | -1.563% | 
C[C@H](Cc1ccc(OCCCCCOc2ccc(C[C@@H](C)NC[C@H](O)c3cccc(Cl)c3)cc2)cc1)NC[C@H](O)c1cccc(Cl)c1 [TCMDC-131563] | 110.4% | 
N#Cc1cncc(-c2nc3c(N4CCCC(N)C4)cccc3n2CCNCc2ccccc2)c1 (stereo not shown) [TCMDC-135364] | -9.75% | 
COc1ccccc1CCN1CCC(CN(C)Cc2ccc(O)c(Cl)c2)CC1 [TCMDC-124611] | 14.29% | 
O=C(Nc1ccc(Cl)cc1)c1cccc2[nH]c(C(F)(F)F)nc12 [TCMDC-141578] | 11.96% | 
Cc1cccc2nc(-c3ccc(-c4cccc(C(=O)NCCN5CCCC5)c4)s3)[nH]c12 [TCMDC-132317] | 13.21% | 
CCN(CCCN1CCCCC1)c1nccc(Nc2ccc(Cl)cc2)n1 [TCMDC-137046] | 6.161% | 

Structure (SMILES) | % Inhibition | % Inhibition (% Inhibition)
Oc1cccc(-c2nc(-c3ccccc3)c(-c3ccc4oc5ccc(-c6[nH]c(-c7cccc(O)c7)nc6-c6ccccc6)cc5c4c3)[nH]2)c1 [TCMDC-124223] | 14.59% | 
CC(C)c1cccc(C(C)C)c1NC(=O)NNC(=O)c1ccc(CCN2CCC(c3nc(COCC(F)(F)F)c(-c4ccc(F)cc4)o3)CC2)cc1 [TCMDC-131908] | -22.37% | 
CCc1cc(C(=O)c2cccc(C)c2)c(NC(=O)CN2CCN(C(=O)c3ccco3)CC2)s1 [TCMDC-123646] | 4.148% | 
COC(=O)C(=C(C)C)N1C(=O)[C@@H](NC(=O)OCc2ccccc2)[C@H]1SS[C@@H]1[C@H](NC(=O)OCc2ccccc2)C(=O)N1C(C(=O)OC)=C(C)C [TCMDC-132119] | 84.32% | 
Nc1ccc(-c2csc(Nc3ccncc3)n2)cc1 [TCMDC-138715] | -22.32% | 
O=C(Nc1ccc(Cl)cc1)Nc1ccc(-c2cccc(-c3nc4ccc(F)cc4[nH]3)c2)cc1 [TCMDC-133186] | -8.569% | 
CC[C@H](C)CNC(=O)c1cncc(-c2ccc(CNC3CCCC3)cc2)c1 [TCMDC-134232] | 8.826% | 
O=C(Nc1cccc(-c2cccc(-c3nc4ccccc4[nH]3)c2)c1)NC1CC1c1ccccc1 (stereo not shown) [TCMDC-133256] |  | 3.053%
CN(C)Cc1ccc(-c2ccc3c(Nc4ccc(Oc5ccccc5)cc4)ccnc3c2)o1 [TCMDC-138401] | -9.57% | 
O=C(NC(=O)c1ccccc1O)c1ccccc1O [TCMDC-125868] | 4.896% | 
Nc1nc(N)c2c(ccc3c2ccn3Cc2ccccn2)n1 [TCMDC-137980] | 111.5% | 
COc1ccc(NC(=O)NC2CCN(CCCOc3cc(C)nc4ccccc34)CC2)cc1OC [TCMDC-136281] | 77.42% | 
COc1cccc(CC(=O)NC2CCN(c3ccnc4cc(Cl)ccc34)C2)c1 (stereo not shown) [TCMDC-133664] | 6.238% | 
CC(C)CNc1nc(N)nc2ccc3c(ccn3CC(C)C)c12 [TCMDC-137731] | 87.39% | 
CCN(CC)CCCC(C)Nc1c2ccccc2nc2ccc3ccccc3c12 (stereo not drawn) [TCMDC-137518] | 45.6% | 
COc1cc(C(=O)N2C(c3nccs3)C(C(=O)N(OC)C(C)c3ccccc3)CC2(CC(C)C)C(=O)OC(C)(C)C)ccc1C(C)(C)C (stereo not shown) [TCMDC-135187] | 35.9% | 
O=C(O)CCSSc1cccc[n+]1[O-] [TCMDC-141973] | 168.8% | 
O=S(=O)(NC1CCN(c2ccnc3cc(Cl)ccc23)C1)c1ccc(C(F)(F)F)cc1 (stereo not shown) [TCMDC-133662] | -7.86% | 
CNC(=O)C1Cc2c([nH]c3ccc(Cl)cc23)C2(CCN(CCc3ccccc3)CC2)N1 (stereo not drawn) [TCMDC-141285] | -33.98% | 
O=C(CC1CCCCC1)NCC(NCCCNc1cc(=O)c2ccccc2[nH]1)c1cc(Br)cc(Br)c1 (stereo not drawn) [TCMDC-140315] | -37.31% | 
